The source of these data is ChEMBL document CHEMBL2218924, “A broad activity screen in support of a chemogenomic map for kinase signalling research and drug discovery” (Biochem J, 2013).

In test [1] the target is T1, cGMP-dependent protein kinase 1 (Homo sapiens) (UniProt Q13976).
T1 sequence (whole entry): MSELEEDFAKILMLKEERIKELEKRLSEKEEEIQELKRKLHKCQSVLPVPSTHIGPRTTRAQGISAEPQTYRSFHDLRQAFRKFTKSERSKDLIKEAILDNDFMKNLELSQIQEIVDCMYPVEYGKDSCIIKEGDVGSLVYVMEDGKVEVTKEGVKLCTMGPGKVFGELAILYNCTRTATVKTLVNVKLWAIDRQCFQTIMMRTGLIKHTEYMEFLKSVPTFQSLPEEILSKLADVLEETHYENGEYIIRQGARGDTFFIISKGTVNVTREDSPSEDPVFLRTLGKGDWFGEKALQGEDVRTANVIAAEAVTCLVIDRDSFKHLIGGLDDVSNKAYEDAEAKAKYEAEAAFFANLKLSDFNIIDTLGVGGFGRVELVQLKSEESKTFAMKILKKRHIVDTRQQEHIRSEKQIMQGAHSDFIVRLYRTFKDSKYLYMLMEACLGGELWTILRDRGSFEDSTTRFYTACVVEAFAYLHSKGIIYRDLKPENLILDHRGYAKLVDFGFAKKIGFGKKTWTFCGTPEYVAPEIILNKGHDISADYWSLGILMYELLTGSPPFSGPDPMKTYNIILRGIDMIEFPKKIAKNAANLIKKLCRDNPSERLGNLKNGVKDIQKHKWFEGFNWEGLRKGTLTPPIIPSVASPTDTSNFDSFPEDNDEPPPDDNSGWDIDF
Particulars: at 1 µM.

Test [2] has as its target T1, cGMP-dependent protein kinase 1 (Homo sapiens). Conditions: at 10 µM.
For test [3] the target is unchanged. Particulars: at 1 µM. The source holds these as a separate data set.
For test [4] the target is unchanged. Particulars: at 10 µM. The source holds these as a separate data set.
Test [5] addresses T2, MAP kinase-activated protein kinase 5 (Homo sapiens) (UniProt Q8IW41).
T2 sequence (whole entry): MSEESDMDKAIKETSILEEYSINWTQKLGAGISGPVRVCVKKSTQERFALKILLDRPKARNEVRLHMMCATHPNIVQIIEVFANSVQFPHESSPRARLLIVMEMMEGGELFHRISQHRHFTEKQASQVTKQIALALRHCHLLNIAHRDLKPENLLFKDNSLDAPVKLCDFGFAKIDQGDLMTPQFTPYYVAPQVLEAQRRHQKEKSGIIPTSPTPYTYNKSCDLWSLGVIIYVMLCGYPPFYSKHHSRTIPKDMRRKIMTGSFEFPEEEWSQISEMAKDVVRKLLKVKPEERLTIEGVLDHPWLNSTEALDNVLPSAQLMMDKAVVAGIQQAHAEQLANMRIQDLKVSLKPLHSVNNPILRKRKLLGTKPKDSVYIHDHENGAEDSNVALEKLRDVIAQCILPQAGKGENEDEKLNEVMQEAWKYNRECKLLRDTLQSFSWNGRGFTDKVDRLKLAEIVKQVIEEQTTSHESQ
Conditions: at 1 µM.

Test [6] has as its target T2, MAP kinase-activated protein kinase 5 (Homo sapiens). Conditions: at 10 µM.
Test [7] has as its target Serine/threonine-protein kinase N2 (Homo sapiens) (UniProt Q16513). Particulars: at 1 µM.
For test [8] the target is unchanged. Particulars: at 10 µM.
Test [9] has as its target Tyrosine-protein kinase FRK (Homo sapiens) (UniProt P42685). Particulars: at 1 µM.
The target is the same in test [10]. Conditions: at 10 µM.
For test [11], the target named is T3, Phosphorylase b kinase gamma catalytic chain, liver/testis isoform (Homo sapiens) (UniProt P15735).
T3 sequence (whole entry): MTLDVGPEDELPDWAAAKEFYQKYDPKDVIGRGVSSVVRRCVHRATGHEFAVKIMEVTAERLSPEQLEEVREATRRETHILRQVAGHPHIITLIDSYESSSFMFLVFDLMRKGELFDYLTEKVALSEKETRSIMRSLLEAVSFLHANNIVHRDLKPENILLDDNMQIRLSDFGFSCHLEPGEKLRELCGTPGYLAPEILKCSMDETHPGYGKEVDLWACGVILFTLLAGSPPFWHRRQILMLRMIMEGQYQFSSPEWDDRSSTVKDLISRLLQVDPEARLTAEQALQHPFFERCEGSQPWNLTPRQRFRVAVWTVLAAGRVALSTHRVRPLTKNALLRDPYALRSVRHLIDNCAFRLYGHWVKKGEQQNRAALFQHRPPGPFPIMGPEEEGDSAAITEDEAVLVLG
Particulars: at 1 µM.

For test [12], the target named is T3, Phosphorylase b kinase gamma catalytic chain, liver/testis isoform (Homo sapiens). Particulars: at 10 µM.
Test [13] concerns the target Serine/threonine-protein kinase pim-1 (Homo sapiens) (UniProt P11309). Particulars: at 1 µM.
Test [14] shares this target. Conditions: at 10 µM.
Test [15] has as its target Serine/threonine-protein kinase pim-2 (Homo sapiens) (UniProt Q9P1W9). Conditions: at 1 µM.
Test [16] shares this target. Conditions: at 10 µM.
The target in test [17] is Serine/threonine-protein kinase pim-3 (Homo sapiens) (UniProt Q86V86). Conditions: at 1 µM.
For test [18] the target is unchanged. Conditions: at 10 µM.
In test [19] the target is Serine/threonine-protein kinase PLK1 (Homo sapiens) (UniProt P53350). Particulars: at 1 µM.
Serine/threonine-protein kinase PLK1 (Homo sapiens), sequence (P53350 whole entry): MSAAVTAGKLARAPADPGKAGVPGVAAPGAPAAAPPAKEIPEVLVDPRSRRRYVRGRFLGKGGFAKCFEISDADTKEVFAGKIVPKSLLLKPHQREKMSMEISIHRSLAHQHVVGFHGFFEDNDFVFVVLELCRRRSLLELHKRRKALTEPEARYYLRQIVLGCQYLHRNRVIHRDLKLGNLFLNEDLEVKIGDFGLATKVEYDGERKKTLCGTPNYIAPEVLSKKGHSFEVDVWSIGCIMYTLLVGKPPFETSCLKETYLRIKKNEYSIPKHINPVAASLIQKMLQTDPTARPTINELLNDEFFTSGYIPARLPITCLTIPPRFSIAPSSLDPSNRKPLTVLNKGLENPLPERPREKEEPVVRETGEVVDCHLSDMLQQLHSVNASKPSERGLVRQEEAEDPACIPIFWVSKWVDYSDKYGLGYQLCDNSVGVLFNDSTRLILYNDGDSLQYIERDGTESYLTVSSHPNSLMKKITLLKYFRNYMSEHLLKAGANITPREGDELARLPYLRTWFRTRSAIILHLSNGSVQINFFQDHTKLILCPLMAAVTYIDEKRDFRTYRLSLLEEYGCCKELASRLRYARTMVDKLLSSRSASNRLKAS
Test [20] has the same target. Conditions: at 10 µM.

Molecules are shown by their SMILES.

Serine/threonine-protein kinase N2 (Homo sapiens), sequence (Q16513 whole entry, looked up): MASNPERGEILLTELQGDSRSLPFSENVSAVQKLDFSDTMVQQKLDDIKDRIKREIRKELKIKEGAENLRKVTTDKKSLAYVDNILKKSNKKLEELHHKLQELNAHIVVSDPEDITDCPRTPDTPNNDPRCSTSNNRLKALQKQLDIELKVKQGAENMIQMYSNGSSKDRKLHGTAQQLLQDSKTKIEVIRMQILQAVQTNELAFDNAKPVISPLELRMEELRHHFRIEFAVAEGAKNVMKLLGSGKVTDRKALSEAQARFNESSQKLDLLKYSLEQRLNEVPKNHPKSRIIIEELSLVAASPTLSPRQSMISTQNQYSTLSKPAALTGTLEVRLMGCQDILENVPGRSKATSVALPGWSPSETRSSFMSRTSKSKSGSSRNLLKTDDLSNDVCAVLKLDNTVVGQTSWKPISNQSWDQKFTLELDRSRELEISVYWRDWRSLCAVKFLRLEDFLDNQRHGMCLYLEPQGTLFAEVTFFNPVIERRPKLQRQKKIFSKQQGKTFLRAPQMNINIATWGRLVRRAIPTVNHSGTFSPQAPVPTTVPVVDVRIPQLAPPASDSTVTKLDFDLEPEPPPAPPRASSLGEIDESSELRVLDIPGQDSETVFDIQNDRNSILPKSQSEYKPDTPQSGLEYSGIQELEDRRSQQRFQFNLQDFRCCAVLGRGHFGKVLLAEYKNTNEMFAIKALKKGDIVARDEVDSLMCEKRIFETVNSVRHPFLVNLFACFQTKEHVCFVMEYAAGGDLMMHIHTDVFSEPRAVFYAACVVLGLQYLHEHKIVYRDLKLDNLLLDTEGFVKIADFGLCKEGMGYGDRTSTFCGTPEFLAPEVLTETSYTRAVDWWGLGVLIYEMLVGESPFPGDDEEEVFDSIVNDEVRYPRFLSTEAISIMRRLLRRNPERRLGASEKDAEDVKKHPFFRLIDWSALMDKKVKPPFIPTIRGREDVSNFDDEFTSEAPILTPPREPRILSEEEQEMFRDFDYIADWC
Serine/threonine-protein kinase pim-2 (Homo sapiens), sequence (Q9P1W9 whole entry, looked up): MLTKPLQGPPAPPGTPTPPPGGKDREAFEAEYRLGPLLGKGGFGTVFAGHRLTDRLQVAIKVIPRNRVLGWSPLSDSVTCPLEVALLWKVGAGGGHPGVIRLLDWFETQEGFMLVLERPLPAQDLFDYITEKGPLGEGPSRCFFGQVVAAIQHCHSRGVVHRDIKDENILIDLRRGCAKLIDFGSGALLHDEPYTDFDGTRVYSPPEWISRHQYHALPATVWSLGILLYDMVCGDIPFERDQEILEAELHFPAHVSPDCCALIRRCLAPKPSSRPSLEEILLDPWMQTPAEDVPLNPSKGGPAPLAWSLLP
Serine/threonine-protein kinase pim-1 (Homo sapiens), sequence (P11309 whole entry, looked up): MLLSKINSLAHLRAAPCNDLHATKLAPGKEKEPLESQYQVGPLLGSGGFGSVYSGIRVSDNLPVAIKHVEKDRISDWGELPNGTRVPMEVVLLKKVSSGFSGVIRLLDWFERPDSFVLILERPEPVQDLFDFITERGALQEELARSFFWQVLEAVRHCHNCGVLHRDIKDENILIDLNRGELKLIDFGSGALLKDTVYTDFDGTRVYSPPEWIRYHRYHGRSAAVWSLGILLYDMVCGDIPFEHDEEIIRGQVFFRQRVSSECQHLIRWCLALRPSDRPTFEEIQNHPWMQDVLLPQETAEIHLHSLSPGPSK
Tyrosine-protein kinase FRK (Homo sapiens), sequence (P42685 whole entry): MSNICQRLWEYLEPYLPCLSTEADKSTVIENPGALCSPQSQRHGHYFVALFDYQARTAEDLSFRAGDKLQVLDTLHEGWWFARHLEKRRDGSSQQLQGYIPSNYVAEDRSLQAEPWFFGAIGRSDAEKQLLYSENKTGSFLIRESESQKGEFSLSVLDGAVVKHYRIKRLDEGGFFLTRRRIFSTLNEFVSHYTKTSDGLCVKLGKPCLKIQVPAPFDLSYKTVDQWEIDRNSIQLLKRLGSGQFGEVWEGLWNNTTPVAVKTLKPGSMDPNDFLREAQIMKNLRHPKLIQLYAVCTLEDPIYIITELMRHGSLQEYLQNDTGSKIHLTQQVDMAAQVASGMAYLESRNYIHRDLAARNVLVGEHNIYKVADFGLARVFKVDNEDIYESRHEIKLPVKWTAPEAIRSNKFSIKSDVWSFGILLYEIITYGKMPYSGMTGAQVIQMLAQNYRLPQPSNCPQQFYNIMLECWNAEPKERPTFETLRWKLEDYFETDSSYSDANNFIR

In the case of `Nc1n[nH]c2nnc(-c3c(-c4ccccc4)nn4ccccc34)cc12`, the residual activity in [1] is 95%; in test [2] it was 104%; in test [3] it was 92%; in test [4], 76%; in test [5], 104%; in test [6], 101%. The residual activity in test [7] stood at 91%; in test [8], 76%; in test [9], 99%; in test [10], 46%; in test [11] it was 104%; in test [12] it was 98%. Moreover, the residual activity came out at 98% in test [13]; 85% in test [14]; 123% in test [15]; 74% in [16]; 88% in [17]; 83% in test [18]. Also, the residual activity in test [19] came out at 78%; in test [20] it was 92%.

As for `COc1ccc(OC)c2c(=S)c3ccccc3[nH]c12`, the residual activity in test [1] came out at 93%; in test [2], 109%; in test [3], 94%; in test [4], 76%; in test [5], 96%; in [6] it was 90%. The residual activity stood at 99% in [7]; 88% in [8]; 95% in test [9]; 99% in test [10]; 119% in [11]; 103% in [12]. For the same molecule, the residual activity in [13] came out at 97%; in [14], 52%; in [15] it was 117%; in test [16] it was 77%; in [17], 88%; in [18], 80%. For the same molecule, the residual activity was found to be 80% in [19] and 91% in test [20].

In the case of `CC#CC(=O)Nc1cc2c(Nc3ccc(F)c(Cl)c3)ncnc2cn1`, the residual activity was 103% in test [1]; 102% in [2]; 86% in test [3]; 92% in [4]; 84% in test [5]; 77% in test [6]. In addition, the residual activity in test [7] turned out to be 94%; in test [8], 98%; in test [9] it was 97%; in [10], 92%; in test [11] it was 92%; in test [12], 105%. Further, the residual activity in [13] stood at 88%; in [14], 101%; in [15] it was 82%; in [16], 109%; in [17], 91%; in test [18] it was 91%. The results for the residual activity in test [19] and in test [20] were 98% and 81%, respectively.

`Oc1ccc(Nc2nc(-c3ccc(Cl)cc3)cs2)cc1`: the residual activity in test [1] came out at 100%; in test [2] it was 99%; in test [3], 113%; in [4] it was 111%; in test [5] it was 115%; in [6], 69%. The residual activity in test [7] is 110%; in [8], 107%; in test [9] it was 104%; in [10] it was 118%; in test [11] it was 129%; in [12], 130%. Moreover, the residual activity came out at 77% in [13]; 52% in test [14]; 126% in test [15]; 82% in test [16]; 93% in [17]; 97% in [18]. In addition, the residual activity came to 97% in [19] and 90% in test [20].

In the case of `CNc1cc2c(Nc3cccc(Br)c3)ncnc2cn1`, the residual activity in test [1] was 112%; in [2], 108%; in [3], 75%; in [4] it was 62%; in [5], 89%; in test [6], 94%. Besides, the residual activity in test [7] came to 84%; in [8], 93%; in test [9], 92%; in [10], 37%; in [11] it was 104%; in test [12], 107%. For the same molecule, the residual activity in test [13] is 64%; in test [14] it was 42%; in [15], 86%; in test [16], 88%; in test [17] it was 96%; in test [18], 81%. Further, the results for the residual activity in test [19] and in test [20] were 99% and 94%, respectively.

On to `Cc1nc2cc3nc(-c4cccs4)cnc3cc2n1C`, for which the residual activity in test [1] worked out at 117%; in [2], 96%; in [3], 99%; in test [4] it was 103%; in test [5] it was 81%; in test [6], 56%. The residual activity was 97% in test [7]; 100% in [8]; 99% in test [9]; 76% in test [10]; 94% in test [11]; 111% in [12]. Moreover, the residual activity in test [13] is 100%; in test [14], 101%; in test [15], 90%; in [16] it was 121%; in test [17], 101%; in test [18], 102%. Moreover, the residual activity in test [19] turned out to be 118%; in test [20], 85%.

Turning to `Cn1cnc2cc3c(Nc4cccc(Br)c4)ncnc3cc21`, the residual activity in [1] was 115%; in test [2] it was 87%; in test [3], 93%; in test [4] it was 88%; in [5] it was 78%; in [6], 78%. Further, the residual activity was 101% in test [7]; 97% in test [8]; 72% in [9]; 28% in test [10]; 95% in [11]; 98% in test [12]. For the same molecule, the residual activity in test [13] turned out to be 75%; in test [14], 63%; in [15] it was 84%; in test [16], 97%; in test [17] it was 92%; in test [18], 88%. In addition, the results for the residual activity in [19] and in test [20] were 105% and 82%, respectively.
